This is a sample that favours compounds with a hit; in the whole collection about 6.3% have one here.
DPM-DC inhibit = S. pneumoniae DPM-DC inhibitors, primary screen, biochemical, PK/LDH-coupled NADH fluorescence. diphosphomevalonate decarboxylase (Streptococcus pneumoniae D39). purified DPM-DC. calls only at 10 µM. actives 0.49% (n = 65,000);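 active = the 320 compounds with the highest percent inhibition in the single-dose primary screen, excluding strongly autofluorescent ones, cut at about 32% in these data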;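 also: kinetic rate of NADH fluorescence loss reporting ADP formed by the decarboxylase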
Autofluor 339 = intrinsic fluorescence of library compounds, ex339/em460 – biochemical, MLSMR library, data from DPM-DC assay, artefact control, profiling panel; compound autofluorescence, ex339/em460 nm, NADH buffer; stronger effect = higher value; 1 = no-compound wells, NADH background; fluorescence fold increase at 10 µM; actives 5.5% (n = 65,000);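 active = at 10 µM, mean starting fluorescence two-fold or more over control wells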;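 also: signal is the first read of a kinetic run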
Abs 340nm = compound light absorbance at 340 nm, profiling panel, artefact control, biochemical, MLSMR library, data from PS, PMK, MK assays; compound absorbance at 340 nm, fold over control; fold change at 10 µM; 65,000 tested, under 10 active; AID 708, 2007;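 active = at 10 µM dose, initial 340 nm absorbance at least 2 fold that of control wells; inactive = change under 2 fold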;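 also: initial absorbance extrapolated from kinetic A340 decline of NADH oxidation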
NADH enzymes = inhibitors of PK/LDH coupling enzymes, profiling panel, artefact control, biochemical, MLSMR library; coupled PK/LDH NADH assays, four targets; IC50, µM (top dose mostly 10 µM), inactives show top-dose inhibition; actives 0.02% (n = 65,000); AID 774, 2007;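 active = single-dose screening hits from any of four coupled enzyme assays that gave an IC50 when retested across doses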;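 also: the DPM-DC format reads NADH fluorescence rather than 340 nm absorbance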
Spn PMK inh = S. pneumoniae PMK inhibitors, primary screen, biochemical, mevalonate pathway, pilot trial included. phosphomevalonate kinase (Streptococcus pneumoniae D39). purified PMK, PK/LDH-coupled NADH absorbance 340 nm. inhibition, % at 10 µM. actives 0.49% (n = 65,000);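 active = top-ranked compounds by inhibition in the single 10 µM screen, taking a fixed number of the strongest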;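 also: 0% = full reaction with DMSO carrier and 100% = background rate without enzyme reaction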
MK inhibit = S. pneumoniae MK inhibitors, primary screen, biochemical, PK/LDH-coupled NADH absorbance | AID 555, 2006 | actives 0.48% (n = 65,000) | inhibition, % at 10 µM | purified MK, PK/LDH-coupled NADH absorbance 340 nm | mevalonate kinase [Streptococcus pneumoniae D39];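 active = ranked among the strongest by inhibition in the single 10 µM screen, a fixed top-ranked set picked for dose follow-up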
Active calls of the source: *; i = inactive; x = no result given; + = active, no number.

SMILES	DPM-DC inhibit	Autofluor 339	Abs 340nm	NADH enzymes	Spn PMK inh	MK inhibit
O=C(NCC1CCCO1)C1CC(c2ccc(Cl)c(Cl)c2)=NO1 (stereo not given)	i	1.05	0.98	3.0%	3.0	4.0
COc1ccc(-n2nc(C(=O)NCc3ccco3)c3c4ccccc4n(C)c3c2=O)cc1Cl	+	3.59*	1.08	20.0%	16.0	11.0
O=c1c2ccccc2sn1-c1ccc(S(=O)(=O)N2CCCCC2)cc1	+	1.04	1	11.0%	10.0	10.0
N#Cc1nc(-c2cccs2)oc1NCc1ccc(Cl)cc1	x	3*	1.01	4.0%	9.0	12.0
CC(=O)N1CCc2cc(S(=O)(=O)NC3CCCc4ccccc43)ccc21 (stereo not given)	i	1.11	1.06	9.0%	27.0*	0.0
Cc1ccc2nc(-c3ccc(NC(=O)CN4CCN(C(=O)c5ccco5)CC4)cc3)sc2c1	x	2.16*	1.1	3.0%	0.0	5.0
CC1(C)Cc2[nH]c(=O)c(C#N)cc2CS1	i	1.33	1.1	15.0%	7.0	12.0
Cc1ccc(OCc2nc(C#N)c(NCCCn3ccnc3)o2)cc1	i	0.96	0.99	9.0%	16.0	7.0
CCOC(=O)c1cc2c(=O)n3ccccc3nc2n(Cc2ccco2)c1=NC(=O)c1cccnc1	x	2.25*	1.01	3.0%	3.0	3.0
CCCn1c(NC(=O)c2ccccc2)nc2ccccc21	i	1.18	1.08	2.0%	0.0	7.0
O=C(N=C1SCC(=O)N1c1ccccc1Cl)c1ccco1	i	1.1	1.07	0.0%	0.0	0.0
CC(=O)Oc1ccc(CCC(C)OC(C)=O)cc1 (stereo not given)	i	1.04	1	2.0%	0.0	0.0
N#Cc1c(N)nc2c(c1-c1ccc3c(c1)OCO3)CCCCCC2	i	1.28	1.08	2.0%	0.0	2.0
O=C(c1ccc(CS(=O)(=O)Cc2ccc(Cl)cc2)o1)N1CCCC1	i	1	0.99	9.0%	26.0*	2.0
CCOC(=O)C1CCN(c2nc3cc(OC)ccc3cc2C#N)CC1	i	2.09*	0.99	9.0%	12.0	7.0
CC(C)n1c2ccccc2c2nc3ccccc3nc21	i	2.69*	1.1	5.0%	0.0	0.0
O=C(CSc1nc(-c2cccs2)cc(C(F)(F)F)n1)NCc1ccco1	i	1.1	1.14	7.0%	9.0	13.0
Cc1ccccc1CN1CCN(CC(=O)NCc2ccc3c(c2)OCO3)C1=O	i	1.1	0.97	6.0%	17.0	0.0
O=C(Cc1c[nH]c2ccccc12)NCc1ccc2c(c1)OCO2	i	1.03	1	2.0%	6.0	0.0
CC(=O)Nc1ccc2c(c1)C(=O)N(C1CCCCC1)C2=O	x	3.84*	1.04	8.0%	9.0	7.0
O=C(CC1(O)C(=O)N(Cc2ccccc2)c2ccccc21)c1ccncc1 (stereo not given)	i	1.15	1.03	2.0%	5.0	0.0
COc1cccc(-c2ccc(-c3noc(-c4ccccc4F)n3)c(OC)n2)c1	x	3.82*	1.16	0.0%	0.0	0.0
COc1ccc(OC)c(-c2nc(C(N)=O)c3[nH]c(=O)n(-c4ccc(F)cc4)c3n2)c1	i	1.15	1.11	2.0%	6.0	0.0
COc1ccc2c(-c3ccccc3)cc(N3CCOCC3)nc2c1	i	2.91*	1.04	9.0%	7.0	21.0
COc1ccc(-c2cc(C(F)(F)F)n3ncc(C(=O)NCc4ccco4)c3n2)cc1	x	2.18*	1.11	3.0%	0.0	6.0
SMILES	DPM-DC inhibit	Autofluor 339	Abs 340nm	NADH enzymes	Spn PMK inh	MK inhibit
CCc1cc(=O)oc2cc(OCc3nn[nH]n3)ccc12	i	3.04*	1.07	11.0%	11.0	6.0
Cc1nn(-c2ccc(Cl)cc2)c2[nH]c(=O)c(CNCc3ccc4c(c3)OCO4)cc12	i	1.26	1.01	5.0%	9.0	7.0
CCCOc1ccc(C2c3c(oc4cc(C)c(C)cc4c3=O)C(=O)N2CCCN(C)C)cc1OCC (stereo not given)	i	1.1	1.1	3.0%	3.0	5.0
CCN(CC)CCOC(=O)c1ccc(N=CC2=C(O)CC(C)(C)CC2=O)cc1	+	1	1.18	17.0%	6.0	3.0
COc1ccc(-c2nc3c(=O)n(C)c(=O)[nH]c3n2CCc2ccccc2)cc1	x	3.85*	1.04	5.0%	2.0	7.0
O=C(CNS(=O)(=O)c1cccc2nsnc12)NCc1ccc(Cl)cc1	i	1.1	1.11	3.0%	0.0	9.0
N#Cc1c(N)oc(-c2ccccc2)c1-c1ccccc1	i	1.29	1.08	4.0%	0.0	13.0
c1ccc(N2CCN(c3nc4ccccc4n4nnnc34)CC2)cc1	i	1.78	1.06	5.0%	15.0	0.0
O=c1oc2ccccc2n1CCn1c2ccccc2c2nc3ccccc3nc21	i	1.54	1	8.0%	9.0*	10.0
Cn1c(=O)n(Cc2ccccc2)c(=O)c2c1nc(NCC1CCCO1)n2Cc1ccccc1 (stereo not given)	i	1.03	0.99	2.0%	4.0	0.0
O=C(Nc1ccc(F)cc1)C1CCCCC1	i	1.03	1.02	2.0%	6.0	0.0
COc1ccc(N2CCN(C(c3ccco3)c3sc4nc(C)nn4c3O)CC2)cc1 (stereo not given)	i	1.03	1.03	12.0%	27.0*	8.0
CCc1cccc(NC(=O)CN(c2ccc(OC)cc2)S(=O)(=O)c2c(C)n[nH]c2C)c1	i	1.08	0.97	3.0%	8.0	0.0
CCOC(=O)c1cccc(NC(=O)c2cc3sccc3n2C)c1	i	1.11	0.99	7.0%	13.0	6.0
O=C(Nc1ccccn1)c1cccc(S(=O)(=O)N2CCOCC2)c1	i	0.95	1.03	7.0%	6.0	10.0
CCCc1nc2oc3c(NCCOCCO)ncnc3c2c2c1COC(C)(C)C2	x	3.56*	1.03	6.0%	2.0	9.0
CN(Cc1c(O)ccc2c1oc(=O)c1ccccc12)C1CCCCC1	i	1.16	1.09	8.83µM*	18.0	50.0*
Oc1ccc(N=Cc2ccc(-c3cccs3)s2)cc1	x	2.2*	1.09	9.0%	10.0	7.0
Cc1cc(NC(=O)c2cc(C)on2)no1	i	1.07	1.03	7.0%	9.0	8.0

Bioassay records deposited in PubChem BioAssay by SRMLSC.
